Some of the results follow. Entries that show only a call come without a potency. Active and inactive are the calls of the source.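 How the source made its calls: active means compounds that inhibited Clk3 enough in the ten-dose series to give a half-maximal potency; inactive means the rest.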
target: Dual specificity protein kinase CLK3 (Homo sapiens) (UniProt P49761); assay: Kinase Inhibition Study on Inhibitors of CDC-like Kinase 3 (Reaction Biology data); conditions: recombinant CLK3 kinase assay, 10 uM ATP
Sequence (P49761 whole entry, looked up, canonical isoform): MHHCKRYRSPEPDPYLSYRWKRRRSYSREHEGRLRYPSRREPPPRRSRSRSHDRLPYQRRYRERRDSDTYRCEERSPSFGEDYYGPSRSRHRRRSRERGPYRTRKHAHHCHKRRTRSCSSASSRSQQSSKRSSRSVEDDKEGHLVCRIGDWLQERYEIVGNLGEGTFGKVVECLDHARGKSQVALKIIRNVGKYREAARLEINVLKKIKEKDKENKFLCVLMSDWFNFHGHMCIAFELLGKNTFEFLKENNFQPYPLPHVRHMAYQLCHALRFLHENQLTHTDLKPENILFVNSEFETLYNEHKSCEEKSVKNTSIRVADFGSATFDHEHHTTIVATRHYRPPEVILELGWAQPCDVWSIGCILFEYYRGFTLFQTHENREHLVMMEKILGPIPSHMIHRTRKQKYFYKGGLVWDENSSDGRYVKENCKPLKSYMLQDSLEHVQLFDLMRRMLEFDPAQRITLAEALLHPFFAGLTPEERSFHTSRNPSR
Description: NIH Molecular Libraries Probe Production Centers Network [MLPCN] NIH Chemical Genomics Center [NCGC] MLPCN Grant: 1R03MH084827-01 Assay Submitter (PI): Tom Misteli NCGC Assay Overview: Alternative splicing of pre-mRNAs plays a major role in the regulation of eukaryotic gene expression. Alternative splicing is now thought to be one of the primary reasons for the complexity of higher organisms leading to an average of three protein isoforms per gene. Aberrant splicing can lead to a number of diseases and is known to play a role in rare genetic diseases such as progeria syndrome. Hutchinson-Gilford Progeria Syndrome (HGPS) is a pediatric premature aging disease caused by a spontaneous mutation in the lamin A/C (LMNA) gene due to a single point mutation in the lamin A gene effecting 1 in 4 million people. To identify both specific splicing modulators of the lamin A gene as well as general splicing modulators, a cell-based HTS assay was developed using a minigene reporter system (AIDs, 1459 & 1487). […] This AID summarizes the characterization of lead compounds in Clk3.
All kinase reactions were performed using 10 uM ATP in the assay. 100% activity was taken from kinase reactions with DMSO alone (the vehicle used for compound stock solutions).

Row | SMILES | outcome | Potency
1 | c1nc(N2CCOCC2)c2cc(-c3ccc4c(c3)OCO4)ccc2n1 | inactive | 
2 | CC(Nc1ncnc2ccc(-c3ccc4c(c3)OCO4)cc12)c1ccco1 (centres undefined) |  | 15 µM (active)
3 | c1coc(CCNc2ncnc3ccc(-c4ccc5c(c4)OCO5)cc23)c1 |  | 2.02 µM (active)
4 | CN(Cc1cncn1C)c1ncnc2ccc(-c3ccc4c(c3)OCO4)cc12 | inactive | 
